Hits are enriched below; roughly 3.2% of the tested compounds scored in any of these assays.
ERa coact pot: enhancers of ERα–SRC-1 coactivator binding, primary screen, biochemical, TR-FRET, ERα LBD, low estradiol. Estrogen receptor (Homo sapiens), P03372. TR-FRET ERalpha-LBD/SRC-Cy5 coactivator binding, 2 h; 100 = basal binding, no effect. coactivator binding (% of control), % at 25.6 µM. 86,000 compounds, 1.3% hits; in the data active = activity above about 200%;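 note: binding measured in presence of low estradiol as agonist stimulus; 0% = peptide alone without receptor and 100% = receptor with peptide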
FAK inh: FAK kinase inhibitors, primary screen, biochemical; biochemical FAK kinase activity assay; Focal adhesion kinase 1 (Homo sapiens), Q05397; inhibition, %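 (tested at 7 µM)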; 97,000 compounds, 0.84% hits;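 note: 0% = DMSO and 100% = reference compound high control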
ERb coact inh: inhibitors of ERβ-SRC1 coactivator interaction, primary screen, biochemical, TR-FRET, ERβ LBD, SRC-1 peptide; TR-FRET ER-beta LBD / SRC1-Cy5 peptide binding; receptor agonist-loaded with 1 µM estradiol; Estrogen receptor beta (Homo sapiens), Q92731; 86,000 compounds, 1.3% hits; inhibition, % at 25.6 µM;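 active = compounds whose percent inhibition of the receptor-coactivator binding signal exceeds about 50% in the single-dose screen, limit read from the data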;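 note: 0% = receptor plus peptide wells without compound and 100% = peptide-only wells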
ERa coact inh: ERα–SRC-1 coactivator interaction inhibitors, primary screen, biochemical, TR-FRET, ERα LBD, estradiol-bound; 86,000 compounds, 1.7% hits; TR-FRET ER-alpha LBD / SRC-1 peptide; Estrogen receptor (Homo sapiens), P03372; inhibition, % at 25.6 µM; AID 629, 2007; in the data active = inhibition above about 50%;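 note: 0% = receptor plus peptide control and 100% = peptide only without receptor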
FAK inh conf: FAK kinase inhibitors, retest, confirmation, biochemical | shares compounds with FAK inh | FAK kinase biochemical inhibition assay | inhibition, % at 7 µM | 750 compounds, 28% hits | AID 794, 2007
* hit, by the source's call; x = no result shown; [ ] = another dose, or the depositor's remark. Cut-off read from the data, not from the text of the source, unless noted: active = inhibition above about 19%; inactive = the rest.

SMILES	ERa coact pot	FAK inh	ERb coact inh	ERa coact inh	FAK inh conf
COC(=O)c1sc2nc(CSc3nc4ccc(C)cc4[nH]3)[nH]c(=O)c2c1C	64	1	20	30	x
CCn1c(CNc2ccc(F)cc2)nnc1SCC(=O)Nc1ccc(OC)cc1	98	0	10	-4	x
O=C1C(c2ccnc3ccccc23)=C(O)c2ccccc21	309*	31*	38	32	27*
NC(=O)c1c(NC(=O)c2ccco2)sc2c1CCC2	97	20*	6	3	15
COc1cc(OC)cc(-c2nnc(Nc3nc4c(F)cccc4s3)o2)c1	436*[fluorescence artefact?]	36*	33	34	10
COCC(=O)Nc1ccccc1C(=O)Nc1ccc(OC)cc1	141	-1	0	-3	x
N#Cc1c(N)oc(-c2ccco2)c1-c1ccco1	25	5	55*[fluorescence artefact?]	37	x
CCOC(=O)N1CCC2(CC1)C(C#N)=C(N)Oc1n[nH]c(CSc3ccc(C)cc3)c12	52	22*	-5	8	14
COc1ccccc1NC(=O)Cn1nnc(-c2ccccc2NC(=O)c2cccs2)n1	339*[fluorescence artefact?]	21*	-5	-15	13
C/C(O)=c1/ccc2cccc3nc(C)nc1c23	95	24*	1	-4	7
CCCN(CCC)C(=O)CSc1nc2ccccc2c(=O)n1C1CCCC1	95	2	-20	-26	x
CCOCC(=O)Nc1c(C(=O)Nc2ccc(OC)cc2OC)oc2ccccc12	108	2	27	35	x
O=C(NCCc1c[nH]c2ccccc12)C1CCN(c2nnc(N3CCCC3=O)s2)CC1	134	36*	18	32	31*
CCN1CCN(c2cc(C)c3cc(NC(=O)c4cncc(Br)c4)ccc3n2)CC1	81	26*	33	-10	12
CCCCC(=O)O[C@H]1CC[C@H]2[C@@H]3CCc4cc(O)ccc4[C@H]3CC[C@]12C	88	x	1	4	x
COc1ccc(-n2nc(C(=O)NCC(=O)Nc3ccccn3)c3ccccc3c2=O)cc1Cl	x	23*	x	x	45*
CCOC(=O)c1c(N)sc2c(NC(C)=O)cccc12	85	6	1	5	x
O=C(O)c1cccc2c1C(=O)N(Cc1ccncc1)C2	110	6	-16	-12	x
COc1ccc(C2(CNC(=O)/C=C\c3ccco3)CCCC2)cc1OC	x	-5	x	x	x
O=C1Cc2ccccc2C(=O)N1CCc1ccccc1	x	40*	x	x	37*
Cn1c(=O)c2c(nc(Oc3ccc4c(c3)OCO4)n2Cc2ccc(F)cc2)n(C)c1=O	x	-6	x	x	x
Clc1ccc(Br)cc1-c1nc(-c2ccncc2)no1	246*[fluorescence artefact?]	28*	27	34	6
Cc1cc(/C=N/NC(=O)c2cccc([N+](=O)[O-])c2)c(C)n1-c1ccc(Cl)cc1Cl	x	20*	x	x	10
COC(=O)c1cc(OC)c(OC)cc1NC(=O)c1cc(-c2ccccc2)nc2ccccc12	x	21*	x	x	8
CCN1C(c2ccc(F)cc2)=CS/C1=C(\C#N)c1nnc2n1-c1ccccc1SC2	85	-8	-4	-6	x
SMILES	ERa coact pot	FAK inh	ERb coact inh	ERa coact inh	FAK inh conf
N#Cc1cc2c(nc1SCc1ccncc1)CCC2	91	11	-9	-6	x
CCOc1ccc(C(=O)NCCn2cc(SCC(=O)Nc3cc(C)on3)c3ccccc32)cc1	155	-6	0	12	x
O=C(CSc1nc2ccccc2c(=O)n1Cc1ccco1)N1CCCCCC1	106	36*	3	14	10
COC(=O)c1cccc2c1-c1ccccc1/C2=N/O	89	50*	-7	5	28*
CCc1nc(Sc2nc(C)cc(C)n2)c2oc3ccccc3c2n1	92	22*	6	10	5
Cc1ccc(NC(=O)CSc2nc3ccccc3c3nc(CCc4c(C)n[nH]c4C)nn23)cc1F	142	21*	26	54*[fluorescence artefact?]	12
COc1cc(C2Nc3ccc4ncccc4c3C3=C2C(=O)CC(C)(C)C3)cc(OC)c1O (configuration not stated)	100	47*	-10	2	34*
COc1ccc(-n2nc3c(c2NC(=O)c2c(F)cccc2Cl)CS(=O)C3)cc1 (configuration not stated)	71	-1	24	14	x
O=C(Cn1cc(C(=O)c2cccs2)c2ccccc21)NC1CCCCC1	95	2	-16	-11	x

Source: PubChem BioAssay (several laboratories)
